FBPA Giardia inh = blocks Giardia fructose-bisphosphate aldolase activity. Potency, µM (series often up to 59.6 µM), inactives show at the highest dose activity, negative = inhibition, usual class: inhibitors. A8B2U2. hit rate 0.71% among 290,000. purified Giardia FBPA; also: potency is read from the fitted curve at half-maximal effect; nearly all actives have a fitted effect of over 55% in size
Target sequence (A8B2U2 whole entry, looked up): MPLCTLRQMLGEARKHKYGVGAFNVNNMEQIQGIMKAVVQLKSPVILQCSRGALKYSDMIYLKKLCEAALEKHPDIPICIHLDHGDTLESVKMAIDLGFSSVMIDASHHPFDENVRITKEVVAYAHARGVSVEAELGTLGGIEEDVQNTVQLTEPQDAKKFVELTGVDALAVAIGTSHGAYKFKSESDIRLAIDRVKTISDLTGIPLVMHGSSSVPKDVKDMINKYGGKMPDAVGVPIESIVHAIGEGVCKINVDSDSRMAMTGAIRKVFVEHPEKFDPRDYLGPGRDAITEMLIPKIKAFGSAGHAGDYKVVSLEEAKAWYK
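Giardia FBPA (40 nM reagent) was preincubated 10 min at RT with compound (up to 57.5 uM final), then substrate plus GAPDH/TPI/NAD/arsenate coupling system with diaphorase/resazurin was added; resorufin fluorescence (525/598 nm) was read after 20 min.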
HCMV inh = human cytomegalovirus inhibition; HFF cells, HCMV-luciferase reporter, 72 h; hits give low values; activity change, negative = inhibition, % at 57.5 µM; hit rate 4.5% among 410,000; in the data active = activity change below about -60%; inconclusive = no clear call, values can overlap the other calls; inactive = above about -39%
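Luciferase read-out from HCMV-luciferase-infected HFFs (MOI 1 PFU/cell) 72 h post infection at 37C; compounds added after 16 h cell attachment; activity normalized between buffer-only basal and Salinomycin (10uM) inhibitor controls.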
HCV inh = blocks hepatitis C virus; AID 651820; hit rate 3.4% among 340,000; Potency, µM (highest dose often 41.8 µM), inactives show at the top dose activity change, negative = inhibition, usual class: inhibitors; Huh7.5.1 HCVcc-Cre infection, luciferase reporter, 44 h; also: potency is read from the fitted curve at half-maximal effect
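Antiviral activity was scored by luciferase reporter output from cells infected with HCVcc-Cre (~0.5 moi) in presence of compound, 44 h infection period, cells seeded 1,000/well 4 h prior.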
LASV entry inh = blocks Lassa virus binding to or entry into cells; hit rate 1.2% among 300,000; Lassa virus pseudotype entry inhibition, cell reporter; Potency, µM (top dose mostly 37.9 µM), for inactives: at the top dose activity change, negative = inhibition, hits mostly inhibitors; calls by dose curve; tested in HEK293 cells; also: potency is read from the fitted curve at half-maximal effect; nearly all actives have a fitted effect of over 50% in size
MARV entry inh = blocks Marburg virus binding to or entry into cells | hit rate 1.8% among 300,000 | AID 540276 | Potency, µM (series often up to 37.8 µM), for inactives: at the highest dose activity change, negative = inhibition, most hits filed as inhibitors | Marburg virus pseudotyped entry inhibition, cell reporter; calls by dose curve; tested in HEK293 cells; also: potency is read from the fitted curve at half-maximal effect
FMDV antiviral = foot and mouth disease virus antiviral activity | Potency, µM (highest dose often 57.9 µM), without a hit: at the highest dose activity change, negative = inhibition, most hits filed as inhibitors | hit rate 1.2% among 410,000 | FMDV antiviral cell-based qHTS | AID 1159524; calls by dose curve; tested in HEK293T cells; also: read-out not given here; potency is read from the fitted curve at half-maximal effect; nearly all actives have a fitted effect of over 45% in size
An asterisk follows results filed as active; [ ] = remark or other dose. Sampled rows, rich in hits. Any-hit rate of the full collection: about 8.3%. Unless noted, calls follow the shape of the dose curve; as a rule, active = well fitted curve in the direction sought with a large enough effect; inconclusive = small, poorly fitted or top-dose-only effect, or another doubt; inactive = no such curve, though single readings can be large; an effect the other way counts as inactive or inconclusive. % is scaled to controls: 0 for no effect and ±100 for the full control effect.

What do the screens show for `CC(=O)Nc1ccc(S(=O)(=O)N2CCc3nc(COc4ccccc4)c4c(c3C2)CO[C@@H](C)C4)cc1`?
FBPA Giardia inh: 10%[12.9 µM]; MARV entry inh: inconclusive

Results for Cc1ccc2nc(/C(C#N)=C\c3ccc([N+](=O)[O-])o3)[nH]c2c1 ?
HCMV inh: -103*; HCV inh: inconclusive; LASV entry inh: 3.3µM*; MARV entry inh: 18µM*; FMDV antiviral: inconclusive

How did Cc1ccc(S(=O)(=O)N2CCCOC2CNC(=O)C(=O)NCCc2c[nH]c3ccccc23)cc1 (centres undefined) do in these assays?
FBPA Giardia inh: 2%; HCMV inh: -64*; HCV inh: inconclusive; LASV entry inh: inconclusive; MARV entry inh: inconclusive; FMDV antiviral: 0%

How did CCCCCCn1c(SCC(C)C)nc2c1c(=O)[nH]c(=O)n2C do in these assays?
FBPA Giardia inh: 9%; HCMV inh: 4; HCV inh: inconclusive; LASV entry inh: -5%; MARV entry inh: -22%; FMDV antiviral: inconclusive

What do the screens show for `Cc1c(C#N)c(NC(=O)CCl)n(Cc2cccs2)c1C`?
FBPA Giardia inh: -15%; HCMV inh: -93*; HCV inh: inconclusive; FMDV antiviral: 20µM*

What do the screens show for `Cc1nc(Cl)c(C(=O)NCc2ccccc2)c(C)c1[N+](=O)[O-]`?
FBPA Giardia inh: 15%; HCMV inh: inconclusive; HCV inh: 12%; LASV entry inh: -12%[46.1 µM]; MARV entry inh: 0%[46.1 µM]; FMDV antiviral: -6%

How did COc1ccc2cc(Br)ccc2c1CC(=O)N(C)C do in these assays?
FBPA Giardia inh: -1%; HCMV inh: -11; HCV inh: -18%; MARV entry inh: -3%[46.1 µM]; FMDV antiviral: -12%

How did CCOCC(=O)Nc1ccc(-c2cn3c(C)csc3n2)cc1 do in these assays?
HCMV inh: inconclusive; LASV entry inh: 3%[46.1 µM]; FMDV antiviral: 37%

Results for O=C(NCCCN1CCOCC1)C(=O)NCC1OCCN1S(=O)(=O)c1ccc(F)cc1 (centres undefined) ?
HCMV inh: -1; HCV inh: 24%; LASV entry inh: -2%; MARV entry inh: -6%; FMDV antiviral: -8%

Results for COc1ccc(NC(=O)CSc2nc3ccc(Nc4nc(N5CCOCC5)nc(N5CCOCC5)n4)cc3s2)cc1 ?
HCMV inh: inconclusive; HCV inh: 10µM*; FMDV antiviral: -28%

Results for O=[N+]([O-])c1ccc2c(c1)/C(=N\O)c1ccccc1-2 ?
FBPA Giardia inh: 4%; HCMV inh: -85*; HCV inh: inconclusive; LASV entry inh: -3%; MARV entry inh: inconclusive; FMDV antiviral: -2%

How did N#C[C@H](c1ccccc1)C1CCN(S(=O)(=O)CCCCl)CC1 do in these assays?
HCMV inh: -20

How did CC(C)C[C@H](NC(=O)[C@H](CC(C)C)NC(=O)[C@@H](Cc1c[nH]c2ccccc12)NC(=O)[C@H](Cc1ccccc1)NC(=O)[C@@H](Cc1c[nH]c2ccccc12)NC(=O)[C@H](CCC(N)=O)NC(=O)[C@H](CCC(N)=O)NC(=O)[C@@H]1CCCN1C(=O)[C@H](CCCCN)NC(=O)[C@@H]1CCCN1C(=O)[C@@H](CCCNC(=N)N)NC(=O)[C@@H]1CCCN1C(=O)CNC(=O)[C@H](CC(C)C)NC(=O)[C@H](CC(C)C)NC(=O)[C@H](Cc1ccc(O)cc1)NC(=O)CNC(=O)[C@H](C)NC(=O)[C@H](CO)NC(=O)[C@H](CC(N)=O)NC(=O)[C@H](CC(C)C)NC(=O)[C@@H](NC(=O)[C@H](Cc1c[nH]c2ccccc12)NC(=O)CN)[C@@H](C)O)C(N)=O do in these assays?
FBPA Giardia inh: 0%

Results for O=[N+]([O-])c1ccc(Cl)cc1Sc1nc2ccccc2o1 ?
FBPA Giardia inh: 0%; HCMV inh: -8; HCV inh: inconclusive; LASV entry inh: -13%; MARV entry inh: -4%; FMDV antiviral: -35%

Results for CC1=CN2C(=N)/C(=C/c3ccc([N+](=O)[O-])o3)C(=O)N=C2S1 ?
FBPA Giardia inh: inconclusive; HCMV inh: -96*; HCV inh: 11%; LASV entry inh: -14%; MARV entry inh: inconclusive; FMDV antiviral: 25µM*

How did O=C(CCSc1nc2ccccc2s1)N/N=C/c1c(O)ccc2ccccc12 do in these assays?
FBPA Giardia inh: 9%; HCMV inh: -99*; HCV inh: 3.2µM*; LASV entry inh: inconclusive; MARV entry inh: inconclusive; FMDV antiviral: -5%

What do the screens show for `COCCCn1c(SCc2cccc(C(F)(F)F)c2)nc2cc(OC)c(OC)cc2c1=N`?
FBPA Giardia inh: -4%; HCMV inh: -8; HCV inh: 2%; LASV entry inh: inconclusive; MARV entry inh: 9%; FMDV antiviral: 14%

What do the screens show for `COc1ccc([C@H](CC(=O)O)NC(=O)OC(C)(C)C)cc1`?
MARV entry inh: 6%

How did COC(=O)c1ccc(NCc2c(O)ccc(O)c2Br)cc1Cl do in these assays?
HCMV inh: -28; HCV inh: 11µM*; LASV entry inh: -17%; MARV entry inh: inconclusive; FMDV antiviral: inconclusive

How did COc1ccc(S(=O)(=O)c2cn(CC(=O)Nc3cc(C)ccc3C)c3ccccc3c2=O)cc1 do in these assays?
HCMV inh: 17; LASV entry inh: 0%[46.1 µM]; MARV entry inh: 12%[46.1 µM]; FMDV antiviral: -5%

Results for Cc1ccc(-c2nnc(Nc3ccc(CC(N)=O)cc3)c3ccccc23)cc1S(=O)(=O)NCCO ?
FBPA Giardia inh: -7%; HCMV inh: 16; HCV inh: 8%; FMDV antiviral: 34%

Results for O=C(c1cnc(N2CCN(c3ncccn3)CC2)c2ccccc12)N1CCN(c2ncccn2)CC1 ?
FBPA Giardia inh: 1%; HCMV inh: inconclusive; HCV inh: 11µM*; LASV entry inh: -28%; MARV entry inh: inconclusive; FMDV antiviral: -6%

What do the screens show for `CCOc1ccc(S(=O)(=O)N2CCC(N3CCN(Cc4ccc(F)cc4)C(=O)C3=O)CC2)cc1`?
HCMV inh: -6; LASV entry inh: -6%[46.1 µM]; FMDV antiviral: -5%

Results for NCC(=O)N[C@@H](CCCN=C(N)N)C(=O)NCC(=O)N[C@@H](CC(=O)O)C(=O)N[C@@H](CO)C(=O)O ?
FBPA Giardia inh: -2%

What do the screens show for `Cc1nnc(N2CCC(C(=O)N3CCCCCC3)CC2)c2nn(-c3ccc(Cl)cc3)c(C)c12`?
HCMV inh: 0; HCV inh: 8.9µM*; FMDV antiviral: -14%

What do the screens show for `CSc1ccc(/C=N/n2c(Cc3ccc(Br)cc3)n[nH]c2=S)cc1`?
FBPA Giardia inh: 0%; HCMV inh: 19; HCV inh: -20%; LASV entry inh: inconclusive; MARV entry inh: 25%[46.1 µM]; FMDV antiviral: 4%

Results for CCOc1ccc(CNC(=O)C2CCN(S(=O)(=O)c3ccc4c(ccn4C)c3)CC2)cc1 ?
HCMV inh: -3; LASV entry inh: -5%[46.1 µM]; FMDV antiviral: -8%

What do the screens show for `CCNc1ncc2nc(-c3cccs3)c(=O)n(Cc3ccc(F)cc3)c2n1`?
FBPA Giardia inh: -17%; FMDV antiviral: 2%

How did CCCCOc1cc(NCc2ccccc2)c2ncn(C(C)C)c2c1 do in these assays?
HCMV inh: inconclusive; HCV inh: 11µM*; FMDV antiviral: -24%

Results for COc1ccc2nc3c(cc2c1)Cc1ccccc1-3 ?
FBPA Giardia inh: 18µM*

What do the screens show for `CS(=O)(=O)N1CCc2cc(C(=O)Nc3ccc(Cl)c(C(F)(F)F)c3)ccc21`?
HCMV inh: -71*; LASV entry inh: inconclusive; MARV entry inh: inconclusive; FMDV antiviral: -13%

How did c1ccc(-c2nc3cc4ccccc4cc3[nH]2)nc1 do in these assays?
FBPA Giardia inh: -21%; HCMV inh: -20; HCV inh: inconclusive; LASV entry inh: 2.2µM*; MARV entry inh: inconclusive; FMDV antiviral: -76%

High-throughput results (PubChem BioAssay)
